# CF NFkB block = inhibitors of cystic fibrosis induced NF-kB; KKLEB NF-kB-GFP reporter, PAF-induced, GFP fluorescence overnight; inhibition, % at 5 µM; 360,000 tested, 0.86% active; AID 588850;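 active = at least 50% inhibition at 5 µM, scaled per plate between neutral and stimulator controls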;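 also: PAF is a Pseudomonas aeruginosa culture filtrate used as stimulus; plate controls were PAF-stimulated DMSO wells for no effect and unstimulated DMSO wells for full effect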
# KKLEB cytotox = CF airway cell cytotoxicity counter-screen; KKLEB CF airway cells viability, ATPlite luminescence, overnight; active compounds read low; cells stimulated with P. aeruginosa culture filtrate; activity change (cytotoxicity), % at 5 µM; 360,000 tested, 0.36% active;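 active = corrected activity change at or below -50% at 5 µM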
# LGR2 inh = inhibitors of bursicon-induced Drosophila LGR2 receptor cAMP signaling; inhibition, % at 9.99 µM; HEK293 LGR2, CRE-luciferase, bursicon-stimulated, 4 h; 380,000 tested, 0.35% active;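 active = drop in luminescence signal, shown as inhibition above about 50% in the replicate tests, limit read from the data, passing the limit was not always enough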;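 also: agonist challenge used bursicon conditioned medium at about half maximal strength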
# Peg3 prom inh = reduces Peg3 promoter-driven luciferase expression in HeLa | HeLa PEG-Prom luciferase reporter, luminescence, overnight | inhibition, % at 20 µM | 360,000 tested, 1.7% active | AID 588405;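 active = inhibition of at least 50% at 20 µM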
# HSP90 refold inh = blocks HSP90-mediated luciferase refolding in reticulocyte lysate; Rabbit reticulocyte lysate, luciferase refolding luminescence, 3 h; inhibition, % at 5.6 µM; 290,000 tested, 0.91% active;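 active = inhibition above the screen-wide mean plus 3 SD, computed separately per campaign, cut at about 16% in these data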;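 also: 0% = DMSO wells and 100% = 60 µM geldanamycin wells; inhibitors lower the luminescence because luciferase stays unfolded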
# Mdm2-MdmX inh = disrupts the human Mdm2-MdmX interaction. SaOS-2 split-luciferase Mdm2/MdmX complementation, luminescence. 330,000 tested, 3% active. AID 485346. inhibition, % at 8 µM;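 active = inhibition of at least 50% at 8 µM in the primary screen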
# Target sequence (O15151 whole entry, looked up): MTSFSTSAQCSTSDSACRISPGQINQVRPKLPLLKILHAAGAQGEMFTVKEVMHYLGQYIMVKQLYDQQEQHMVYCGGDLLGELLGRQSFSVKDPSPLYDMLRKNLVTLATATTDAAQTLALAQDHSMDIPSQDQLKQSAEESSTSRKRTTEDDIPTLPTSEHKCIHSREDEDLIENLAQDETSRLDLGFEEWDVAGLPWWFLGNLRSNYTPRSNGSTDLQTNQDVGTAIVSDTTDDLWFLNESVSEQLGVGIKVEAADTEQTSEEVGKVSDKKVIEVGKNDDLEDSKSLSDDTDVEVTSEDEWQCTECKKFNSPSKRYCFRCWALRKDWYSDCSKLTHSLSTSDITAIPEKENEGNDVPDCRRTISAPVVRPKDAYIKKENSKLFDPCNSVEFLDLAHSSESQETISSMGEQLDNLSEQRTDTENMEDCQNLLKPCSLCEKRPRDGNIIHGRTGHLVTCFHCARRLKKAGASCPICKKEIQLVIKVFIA
# Target sequence (Q00987 whole entry, looked up): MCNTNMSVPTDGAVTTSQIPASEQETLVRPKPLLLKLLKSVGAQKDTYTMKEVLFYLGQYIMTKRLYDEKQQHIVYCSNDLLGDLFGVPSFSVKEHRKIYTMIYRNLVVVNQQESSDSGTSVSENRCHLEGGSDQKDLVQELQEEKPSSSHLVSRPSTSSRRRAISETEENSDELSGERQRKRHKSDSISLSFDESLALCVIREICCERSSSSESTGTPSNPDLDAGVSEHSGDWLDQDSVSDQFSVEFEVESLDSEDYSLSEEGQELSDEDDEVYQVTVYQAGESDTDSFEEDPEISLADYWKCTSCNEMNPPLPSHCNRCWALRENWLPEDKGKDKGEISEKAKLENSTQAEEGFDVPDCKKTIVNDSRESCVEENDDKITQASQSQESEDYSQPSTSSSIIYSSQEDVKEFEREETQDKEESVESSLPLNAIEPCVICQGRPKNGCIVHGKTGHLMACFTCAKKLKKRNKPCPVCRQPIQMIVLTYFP
# Mdm2-MdmX conf = confirmation of human Mdm2/MdmX interaction inhibitors; AID 489028; shares compounds with Mdm2-MdmX inh; Mdm2-MdmX binding, luminescent assay; inhibition, % at 8 µM; 10,000 tested, 55% active; in the data active = inhibition above about 40%
# FLuc counter = full-length luciferase inhibition in Mdm2/MdmX counter-screen; shares compounds with Mdm2-MdmX inh; SaOS-2 full-length luciferase counterscreen, luminescence; inhibition, % at 8 µM; 6,200 tested, 77% active; AID 504607;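 active = mean inhibition at 8 µM reaching about 37%, which flags the compound as non-specific, limit read from the data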;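 also: p53-null SaOS-2 cells with luciferase driven by a doxycycline-inducible promoter; compound on cells about two nights before reading with doxycycline added after day one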
# * = called active by the depositor; nt = no result shown. Rows were chosen to be rich in hits. Some 3.6% of all compounds tested hit in one or more screens of this group.
SMILES,CF NFkB block,KKLEB cytotox,LGR2 inh,Peg3 prom inh,HSP90 refold inh,Mdm2-MdmX inh,Mdm2-MdmX conf,FLuc counter
CC1CCCN(S(=O)(=O)c2ccc(C(=O)Nc3nnc(C4CC4)o3)cc2)C1 (stereo not drawn),26,-11,0,18,5,31,nt,nt
COc1cc(NC(=S)N2CCN(C(c3ccccc3)c3ccccc3)CC2)cc(OC)c1,17,2,nt,26,2,67*,29,nt
CN(C)CC(C(=O)c1ccccc1)c1ccccc1 (stereo not drawn),63*,-51*,nt,114*,0,100*,85*,52*
CN(C)CCCN(Cc1cc2cc3c(cc2[nH]c1=O)OCO3)C(=S)Nc1cccc(Cl)c1,7,12,nt,-56,-1,59*,29,nt
Cc1ccc(-c2[nH][nH]c(=O)c(=O)c2N=Nc2ccccc2)cc1,12,-3,-28,23,4,61*,-2,nt
COc1ccc(NS(=O)(=O)c2cccs2)cn1,5,-4,1,17,-3,79*,12,nt
O=C(CSc1nc(-c2ccccc2)c(-c2ccccc2)[nH]1)NCc1ccco1,-3,-3,nt,28,3,53*,56*,73*
COCC(=O)Nc1ccc2c(c1)C(=O)N(C)C[C@@H](OC)[C@@H](C)CN(C(=O)c1ccccc1F)[C@H](C)CO2,nt,nt,-34,nt,nt,nt,nt,nt
O=C(C1CCOCC1)N1CC(=O)N2[C@H](C1)[C@H](c1ccc(C#CC3CC3)cc1)[C@@H]2CO,nt,nt,8,nt,nt,nt,nt,nt
Cc1cccc(N2CCN(C(=O)c3ccc(Cl)c(S(=O)(=O)NCc4ccco4)c3)CC2)c1C,3,2,nt,15,9,70*,74*,42*
COCc1cn(CC[C@H]2CC[C@H](NC(=O)Nc3ccc(F)cc3)[C@@H](CO)O2)nn1,nt,nt,-14,nt,nt,nt,nt,nt
Cc1nc2ccccc2n1-c1nc(-c2ccco2)cc(C(F)(F)F)n1,94*,-82*,26,72*,1,77*,100*,9
Cc1cccnc1C(NC(=O)C1CCN(Cc2ccc(Cl)cc2)CC1)c1ccccc1 (stereo not drawn),13,-6,8,13,nt,nt,nt,nt
CCc1cccc(CC)c1NC(=S)Nc1cccc(Cl)c1Cl,7,5,6,19,0,10,nt,nt
CC(C)NC(=O)N(C)C[C@H]1Oc2ncc(C#CC3CCCCC3)cc2C(=O)N([C@@H](C)CO)C[C@H]1C,nt,nt,-10,nt,nt,nt,nt,nt
O=C(Nc1ccc(Cl)cc1)Nc1nc(-c2ccccc2O)cs1,13,10,1,22,1,27,nt,nt
COc1ccc(-c2nc(NC(=O)c3cc(C(C)(C)C)nn3C)sc2C)cc1,32,-35,nt,31,3,61*,32,nt
CN(C)c1ccc(C(=O)OCc2ccccc2)cc1,-3,-11,nt,-188,3,-23,nt,nt
COc1ccc(-c2oc(=O)c3cc(OC)c(OC)cc3c2/C=C/c2ccc(OC(C)=O)cc2)cc1,-22,8,1,5,nt,60*,38,63*
COCC#Cc1ccc([C@H]2[C@@H](CO)N3CCCCN(Cc4cccnc4)C[C@H]23)cc1,nt,nt,2,nt,nt,nt,nt,nt
COC(=O)/C(=C\Nc1ccc(Cl)cc1Cl)NC(=O)c1ccc(OC)cc1,-10,4,9,9,0,52*,43*,70*
C[C@@H]1CN([C@H](C)CO)C(=O)c2cc(NC(=O)c3ccncc3)ccc2O[C@@H](C)CCCCO[C@H]1CN(C)C,nt,nt,-6,nt,nt,nt,nt,nt
COc1cc(C(=O)NC2CCCCC2)ccc1OCc1ccc(Cl)cc1Cl,32,-48,-5,35,-1,58*,12,nt
O=C(C[C@@H]1CC[C@@H]2[C@H](COC[C@H](O)CN2C(=O)c2ccccc2)O1)N1CCOCC1,nt,nt,10,nt,nt,nt,nt,nt
C/C(=N\NC(=O)c1ccc(CN2CCc3ccccc3C2)cc1)c1ccccc1O,0,-2,11,-32,3,55*,65*,85*
SMILES,CF NFkB block,KKLEB cytotox,LGR2 inh,Peg3 prom inh,HSP90 refold inh,Mdm2-MdmX inh,Mdm2-MdmX conf,FLuc counter
N#CC1=C(N)Oc2cc(N)ccc2C1c1cccc(F)c1 (stereo not drawn),3,-13,-22,33,0,54*,44*,65*
CCn1c(/C=C/c2ccc(O)cc2)nc2ccccc2c1=O,8,14,-21,4,8,15,nt,nt
COc1cccc(CN2CC3(CCN(C(C)=O)CC3)c3c(n(C)c4cc(OC)ccc34)[C@H]2CO)c1,nt,nt,-13,nt,nt,nt,nt,nt
CCOC(=O)C1=C(c2ccccc2)O/C(=C(/C#N)C(F)(F)F)S1,nt,nt,nt,nt,1,101*,99*,0
COc1ccc(-c2sc3ccc(OC)cc3c2-c2ccc(OCCN3CCOCC3)cc2)cc1,25,-24,nt,21,nt,46,nt,nt
Fc1ccc(C2c3[nH]c4ccccc4c3CCN2Cc2cccn2-c2ncccn2)cc1 (stereo not drawn),13,-10,-6,6,2,78*,62*,61*
CCOC(=O)CS(=O)(=O)c1ccccc1,-13,14,nt,3,0,9,nt,nt
CN(C)CCCN(C(=O)CCc1ccccc1)c1nc2ccc(Cl)cc2s1,34,-40,7,108*,-1,50*,35,54*
Cc1cccc(C(=O)O/N=C(\N)Cc2ccc([N+](=O)[O-])cc2)c1,-13,3,11,3,2,89*,56*,54*
Cc1ccc(-c2nn3c(C)nnc3c3ccccc23)cc1S(=O)(=O)NC(C)(C)CO,-80,-5,nt,-26,2,71*,53*,78*
COc1ccc(-n2cc(-c3ccccc3)c3c(N4CCN(CCO)CC4)ncnc32)cc1,10,-10,-21,19,7,51*,16,nt
C[C@@H]1CCCCO[C@H](CN(C)S(=O)(=O)c2ccc(F)cc2)[C@H](C)CN([C@@H](C)CO)C(=O)c2cc(NS(=O)(=O)c3ccc(F)cc3)ccc2O1,nt,nt,6,nt,nt,nt,nt,nt
N#Cc1cc([N+](=O)[O-])ccc1Oc1cccc(/C=N/NC(=O)c2cccc(Cl)c2)c1,-10,-4,nt,20,-1,62*,22,nt
Cc1cc(=O)oc2cc(OCc3ccc(C(=O)OCC(=O)NC4CCS(=O)(=O)C4)cc3)ccc12 (stereo not drawn),13,7,-14,-48,5,51*,15,nt
O=C1c2ccccc2C(=O)C1c1nccc2ccccc12,-144,-65*,nt,88*,5,67*,10,nt
CC(=O)Nc1ccc(S(=O)(=O)NCCC(=O)OCc2csc(CC(=O)Nc3ccccc3C)n2)cc1,-16,10,-1,-1,nt,51*,1,nt
